Measured values: PubChem BioAssay (NCI)
Several values for one entry are separate records, joined by “and”; a condition that tells them apart may be missing. Equal entries are not always repeated. Compounds without any hit were thinned out: in the full panel of roughly 79,000, 15% have a hit. A number with no mark means an inactive call. Activity calls are given as the source filed them. Rule as the data show it: active = growth inhibition above about 70%; inactive = the rest.

What was measured:
[1] = NCI Yeast Anticancer Drug Screen. Data for the rad50 strain (AID 155);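 also: 0% = growth of vehicle-only cultures of the same strain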; conditions: S. cerevisiae rad50 strain growth inhibition, stronger effect = higher value
Summary of the method: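 Cells are treated with compound, grown, and their growth is then scored against vehicle-only cultures of the same repair-deficient yeast strain.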

[2] = NCI Yeast Anticancer Drug Screen. Data for the mec2-1 strain (AID 157); conditions: S. cerevisiae mec2-1 strain, stronger effect = higher value
Summary of the method: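 Yeast mec2-1 mutant treated with compound. Readout: growth inhibition vs vehicle controls.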

[3] = NCI Yeast Anticancer Drug Screen. Data for the sgs1 mgt1 strain (AID 161);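 also: 0% = growth of cultures given vehicle only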; conditions: S. cerevisiae sgs1 mgt1 strain, stronger effect = higher value
Summary of the method: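 Test agents were incubated with a DNA-repair-mutant yeast strain. Growth was then read and compared against vehicle-treated controls.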

[4] = NCI Yeast Anticancer Drug Screen. Data for the cln2 rad14 strain (AID 165);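 also: 0% = growth equal to vehicle treated cultures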; conditions: S. cerevisiae cln2 rad14 strain, stronger effect = higher value
Summary of the method: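 cln2 rad14 yeast strain; compound exposure; growth inhibition read vs vehicle controls.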

[5] = NCI Yeast Anticancer Drug Screen. Data for the mlh1 rad18 strain (AID 175); conditions: S. cerevisiae mlh1 rad18 strain growth inhibition, stronger effect = higher value
Summary of the method: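 Yeast w/ defined DNA-repair lesions; compound exposure; growth vs vehicle controls → % inhibition.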

[6] = NCI Yeast Anticancer Drug Screen. Data for the bub3 strain (AID 167); conditions: S. cerevisiae bub3 mutant strain, stronger effect = higher value
Summary of the method: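 Part of a panel of yeast mutants defective in DNA damage repair or cell cycle regulation. Each strain is grown with compound, and inhibition is calculated relative to solvent-treated cultures.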

[7] = at 5.0 µM (retest, dose inferred, filed as 0.5)
[8] = at 50.0 µM (retest, dose inferred, filed as 5.0)

| Compound | growth inhibition [1, 7] | growth inhibition [1, 8] | growth inhibition ([1]; at 50.0 µM) | growth inhibition [2, 7] | growth inhibition [2, 8] | growth inhibition ([2]; at 50.0 µM) | growth inhibition [3, 7] | growth inhibition [3, 8] | growth inhibition ([3]; at 50.0 µM) | growth inhibition [4, 7] | growth inhibition [4, 8] | growth inhibition ([4]; at 50.0 µM) | growth inhibition [5, 7] | growth inhibition [5, 8] | growth inhibition ([5]; at 50.0 µM) | growth inhibition [6, 7] | growth inhibition [6, 8] | growth inhibition ([6]; at 50.0 µM) |
| --- | --- | --- | --- | --- | --- | --- | --- | --- | --- | --- | --- | --- | --- | --- | --- | --- | --- | --- |
| CC1(C)C2CCC1(CS(=O)O)C(=O)C2.[Ag] (stereo not drawn) | 99% (active) | 99% (active) | 99.2% (active) | 100% (active) | 99% (active) | 99.5% (active) | 100% (active) | 99% (active) | 99.5% (active) | 99% (active) | 99% (active) | 98.7% (active) | 100% (active) | 99% (active) | 99.6% (active) | – | – | – |
| COc1ccc(Oc2c(OC)cc(NCCCCCNC(C)C)c3ncccc23)cc1 | 26% | 72% (active) | 91.9% (active) | 13% | 52% | 67.9% | 37% | 85% (active) | 93.7% (active) | 19% | 48% | 57.8% | 19% | 52% | 89.8% (active) | – | – | – |
| O=C1OC2(CCCC2)OC1c1ccccc1 (stereo not drawn) | 2% | -7% | 14.9% | -1% | 2% | -17.6% | -2% | -7% | -9.7% | – | – | – | -5% | -9% | -6.4% | -5% | -4% | 13.2% |
| O=C1c2c(Br)c(Br)c(Br)c(Br)c2C(=O)N1c1nccs1 | -1% | 51% | 75.4% (active) | -4% | 72% (active) | 70.8% (active) | – | – | – | -20% | 25% | 45.5% | 21% | 72% (active) | 72.3% (active) | 11% | 70% (active) | 69.4% |
| C=CCc1cc(Cl)ccc1O | 1% | 51% | 37.6% | -2% | 27% | 79% (active) | – | – | – | 1% | 14% | 61.2% | 1% | 51% | 36.4% | 0% | 19% | 38.7% |
| Cn1cnc([N+](=O)[O-])c1Sc1nnnn1-c1ccccc1 | 53% | 86% (active) | 82% (active) | 29% | 70% (active) | 75.8% (active) | 47% | 71% (active) | 68.7% | 32% | 51% | 36.1% | 60% | 91% (active) | 80.5% (active) | – | – | – |
| O=C1OC2(c3ccc(O)cc3Oc3cc(O)ccc32)c2c1c(-c1ccccc1)c(-c1ccccc1)c(-c1ccccc1)c2-c1ccccc1 | 26% | 83% (active) | 76.7% (active) | 13% | 52% | 36.6% | 14% | 50% | 39.9% | -10% | 34% | -14.4% | 6% | 73% (active) | 62.8% | – | – | – |
| COc1ccc2nc3cc(Cl)ccc3c(NCCCCCCNc3c4ccc(Cl)cc4nc4ccc(OC)nc34)c2n1 | 5% | 87% (active) | 96.9% (active) | 6% | 74% (active) | 98.2% (active) | 5% | 82% (active) | 98.2% (active) | – | – | – | 2% | 82% (active) | 96.5% (active) | 3% | 92% (active) | 96.8% (active) |
| CN1c2ccccc2Sc2c1n[nH]c2-c1ccccc1 | -1% | 64% | – | -3% | 79% (active) | 96.1% (active) | 0% | 79% (active) | 98.8% (active) | 2% | 68% | 98% (active) | -4% | 91% (active) | 98.8% (active) | -1% | 95% (active) | 99% (active) |
| O=C1NC(=O)/C(=C/c2ccc(S(=O)(=O)N/N=C\C(O)C(O)C(O)C(O)CO)cc2)N1 (stereo not drawn) | – | – | 3.55% and -20.8% and 1.5% | – | – | -3.7% and 38.8% and 12.5% | – | – | -19.6% and 19.2% and -13.3% | – | – | 2.3% and 4.95% and 8.9% | – | – | 15.4% and 28.7% and 13.4% | – | – | -17.4% and -6.2% and 3.65% |
| COc1ccccc1C1c2cc3c(cc2OC(N2CCOCC2)C1C)OCO3 (stereo not drawn) | 15% | 18% | 37.2% | – | – | – | 26% | 47% | 26.4% | 25% | 56% | 18.3% | 9% | 32% | 59.5% | 18% | 57% | 40.8% |
